The test concerns the target Solute carrier family 2, facilitated glucose transporter member 1 (Homo sapiens) (UniProt P11166). In words: ST_JUDE_LEISH: Cytotoxicity at 2uM final concentration against transgenic Leishmania Mexicana promastigotes LmGLUT1 that are glucose transport deficient and complemented with the human glucose transporter GLUT1. Activity is measured by DNA content using SYBR green in vitro. It is filed as functional.
Sequence of Solute carrier family 2, facilitated glucose transporter member 1 (Homo sapiens) (P11166 whole entry): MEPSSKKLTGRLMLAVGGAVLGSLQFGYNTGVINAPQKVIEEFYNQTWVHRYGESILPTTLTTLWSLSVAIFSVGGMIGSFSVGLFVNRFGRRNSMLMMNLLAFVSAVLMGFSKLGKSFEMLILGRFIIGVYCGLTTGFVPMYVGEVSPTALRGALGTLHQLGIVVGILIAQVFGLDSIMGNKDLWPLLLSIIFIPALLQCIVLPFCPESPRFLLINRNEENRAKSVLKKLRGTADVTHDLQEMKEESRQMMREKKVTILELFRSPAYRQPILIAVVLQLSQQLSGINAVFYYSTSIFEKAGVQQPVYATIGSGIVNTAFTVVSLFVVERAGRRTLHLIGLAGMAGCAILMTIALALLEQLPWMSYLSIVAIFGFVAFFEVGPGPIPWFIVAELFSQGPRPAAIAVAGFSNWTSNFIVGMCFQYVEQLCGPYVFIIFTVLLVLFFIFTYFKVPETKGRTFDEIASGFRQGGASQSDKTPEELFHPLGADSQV
As to `O=C(CSc1nnc(-c2ccccc2Br)[nH]1)c1c[nH]c2ccccc12`, the inhibition was -0.5%.

Regarding `CN1CCC(N(Cc2ccc(N3CCN(Cc4c[nH]c5ccc(Cl)cc45)CC3)nc2)C2CC2)CC1`, the inhibition was found to be 9.81%.

On to `C[C@H]1CN(Cc2cccc(-c3cc(CNC(=O)c4cccc(CN5CCN(C/C=C/c6ccccc6)CC5)c4)ccc3F)c2)CCN1`, for which the inhibition was determined as 11.6%.

For `Cc1ccc(C(=O)Nc2cccc(CN3CCCN(Cc4ccc(O)cc4)CC3)c2)s1`, the inhibition was -2.38%.

Take `N#Cc1ccc(NC2(C(=O)N3CCN(c4cccc(Cl)c4)CC3)CC2)c2ccccc12`: the inhibition was found to be 2.79%.

In the case of `COc1cc(C(=O)NCCCN2CCN(c3cccc(Cl)c3)CC2)ccc1-c1nc2cc(Cl)c(F)cc2[nH]1`, the inhibition is 1.22%.

Turning to `O=C(/C=C/c1ccc(Cl)c(Cl)c1)N1CCC(CCN2CCC(c3c[nH]c4ccccc34)CC2)CC1`, the inhibition was -0.41%.

As for `S=C(NCCCCCN1CCC(c2c[nH]c3ccccc23)CC1)Nc1cccc(I)c1`, the inhibition stood at 0.7%.

For `c1ccc(-c2cc(NCCCCNc3cc(-c4ccccc4)nc4ccccc34)c3ccccc3n2)cc1`, the inhibition turned out to be 6.88%.

Turning to `CN(C)c1ccc(CN2CCCCC(NC(=O)c3cc(-c4ccccc4F)cs3)C2)cc1` (centres undefined), the inhibition is -0.57%.

For the molecule `COc1ccc(Nc2nc(NC3CCN(Cc4ccccc4)CC3)cc(-c3ccncc3)n2)cc1`, the inhibition is -0.03%.

Regarding `Cc1cc(C)c2oc(-c3cccc(NC(=O)c4ccc([N+](=O)[O-])o4)c3C)nc2c1`, the inhibition was 11.4%.

In the case of `Cn1cncc1C(=O)Nc1ccc(-c2cccc(-c3nc4cc(F)ccc4[nH]3)c2)cc1`, the inhibition came out at 3.54%.

As to `FC(F)(F)c1ccc2[nH]c(-c3cccc(-c4cccc(CNCC5CCCO5)c4)c3)nc2c1` (centres undefined), the inhibition was determined as 4.7%.

The term inhibition denotes the change of the read-out against control, counted positive when it falls.
